Results from PubChem BioAssay AID738 (SRMLSC, 2007).
The campaign covered roughly 98,000 compounds. About 4,900 (5%) were called active. Cut-off read from the data, not from the text of the source: active = inhibition above about 30%; inactive = the rest. The list comes from a sample in which actives are over-represented; it also holds similar structures and randomly drawn compounds.

Experiment: yeast control strain growth suppression – counter-screen for post-Golgi transport modulator project, primary screen (AID 738)
Settings: efflux-deficient yeast background strain, growth absorbance A615, 16 h; at 10 µM; hits give high values
For CCCCC(CCC(=O)Nc1ccc(C(=O)OCC)cc1)C(=O)O (configuration not stated), the inhibition was -4.81% (inactive). For Cc1[nH]n(-c2cccc(Cl)c2)c(=O)c1/C=N/n1c(C)nc2ccccc2c1=O, the inhibition was 9.33% (inactive). In the case of O=C(Cc1ccc(S(=O)(=O)N2CCCC2)s1)NC1CCCCCC1, the inhibition is reported as 31.8% (active). For CC(C)N(c1ccccc1)c1ncnc(NCCC(=O)O)c1[N+](=O)[O-], the inhibition was 5.97% (inactive). With O=c1c2ccccc2nc2n1C(CSc1ccc(F)cc1)CN2 (configuration not stated) the inhibition was 8.1% (inactive). With CCOC(=O)C1CCN(c2ncnc3c2oc2ccc(Br)cc23)CC1 the inhibition was 47.4% (active). In the case of COC(=O)Cc1cc(=O)n(-c2nc3ccccc3s2)[nH]1, the inhibition is reported as 11.8% (inactive). For COc1ccc(C2C=C(c3ccc(Br)cc3)Nc3nc(NS(C)(=O)=O)nn32)cc1 (configuration not stated), the inhibition was -3.73% (inactive). In the case of CC(=O)c1ccc(Cc2ncc(C(F)(F)F)cc2Cl)s1, the inhibition is reported as 5.66% (inactive). With COc1cc2c(cc1OC)C(C(=O)NCc1ccco1)C1c3ccccc3CCN1C2=O (configuration not stated) the inhibition was 4.7% (inactive). With COc1cc(C(O)c2nc3ccccc3n2C)cc(OC)c1OC (configuration not stated) the inhibition was 41.1% (active). For CCC(=O)c1c[nH]c(C(=O)NCC2CCCO2)c1 (configuration not stated), the inhibition was -1.27% (inactive). With CSc1nc2ccc(S(=O)(=O)N3CCc4ccccc43)cc2s1 the inhibition was 52% (active). In the case of O=C(CN1C(=O)NC2(CCCC2)C1=O)Nc1ccc(F)c(F)c1F, the inhibition is reported as 3.79% (inactive). For COc1cccc(C(=O)NNC(=O)c2ccccc2Br)c1, the inhibition was 0% (inactive). For Cc1cccc(NC(=S)N2CCC(c3nc4ccccc4s3)CC2)c1, the inhibition was 10.4% (inactive). For COc1ccc(NC(=O)ON=C2c3ccccc3-c3ccccc32)cc1, the inhibition was 3.19% (inactive). With COc1ccc(-c2nnc(SCC(=O)NC3CCCCC3)o2)cc1OC the inhibition was -2.95% (inactive). In the case of COc1cc(/C=N/O)cc(Br)c1OS(=O)(=O)c1ccc(C)cc1, the inhibition is reported as 55.4% (active). With Cc1nc(C)c(C(=O)N(c2ccc(C)c(C)c2)C(C(=O)NCc2ccco2)c2ccccc2)s1 (configuration not stated) the inhibition was -4.44% (inactive). For C=C(C)Cn1c(N2CCCC2)nc2c1c(=O)[nH]c(=O)n2C, the inhibition was 6.94% (inactive). For COc1ccc(OCC(=O)NN2Cc3ccccc3C2=N)cc1, the inhibition was 30.9% (active). For COC(=O)c1ccc(Sc2ccc(F)cc2)c(N)c1, the inhibition was 7.42% (inactive). In the case of CCOC(=O)c1sc(NC(=O)CSc2ncccn2)c(C#N)c1C, the inhibition is reported as 21.6% (inactive). With Cc1nn(CCOc2ccccc2)c(=O)n1-c1ccccc1F the inhibition was 14% (inactive). In the case of Cc1nn(-c2ncc(C(F)(F)F)cc2Cl)c(=O)n1-c1ccccc1, the inhibition is reported as 10.2% (inactive). With CC(=O)c1cccc(NC(=O)C2CCCN2S(=O)(=O)c2cccc3nsnc23)c1 (configuration not stated) the inhibition was 18.2% (inactive). For COc1ccc(C2CC(c3ccccc3)Nc3ncnn32)cc1 (configuration not stated), the inhibition was 6.21% (inactive). With O=C(Cc1ccc(F)cc1)NC1CCCC1 the inhibition was 20.8% (inactive). With CN(Cc1ccccc1)C(=O)CCNC(=O)Cn1cnc2ccccc2c1=O the inhibition was 32.8% (active). In the case of CNC(=O)CSc1nnnn1-c1ccc(C)cc1C, the inhibition is reported as 24.1% (inactive). With COc1ccccc1Oc1ccc(S(=O)(=O)Nc2cccnc2)cc1 the inhibition was 0.59% (inactive). For CCOc1ccc2nc(N3CCCN(C(=O)Nc4ccccc4C)CC3)c(C#N)cc2c1, the inhibition was 56.8% (active). For C#CCSc1nnc(-c2sc3ccccc3c2Cl)o1, the inhibition was 0.45% (inactive). With O=C(c1cc(-c2cccc(O)c2)on1)N1CCc2ccccc2C1 the inhibition was 41% (active). With COc1cccc(Oc2ccc(N)cc2)c1 the inhibition was 34% (active). For c1ccc(-n2nnnc2NC2CCCCCC2)cc1, the inhibition was 2.73% (inactive). For O=C(Cc1ccccc1)N/N=C/c1ccc(Cl)cc1Cl, the inhibition was 24.5% (inactive). With Cc1cccc(CSc2nnc(Cn3c(=O)sc4ccccc43)n2C)c1 the inhibition was 13.1% (inactive). With CC(C)c1ccc(-c2noc(C3CCCN(S(C)(=O)=O)C3)n2)cc1 (configuration not stated) the inhibition was -5.28% (inactive). For Cc1nnc(SCC(=O)N2CCc3ccccc3C2)s1, the inhibition was 1.25% (inactive). With Cc1cc2cc3c(cc2nc1SCC(=O)Nc1c(C)cccc1C)CCC3 the inhibition was 13.7% (inactive). For O=C(NCC1CCC(C(=O)O)CC1)OCc1ccccc1 (configuration not stated), the inhibition was 8.23% (inactive). For O=C(Nc1ccccc1)OCc1cn(-c2ccc(Cl)cc2)nn1, the inhibition was 17.4% (inactive). In the case of O=C(O)CSCC(=O)Nc1cccc(C(F)(F)F)c1, the inhibition is reported as 4.42% (inactive). In the case of CC1CC2=C(CC1/C=N/NC(N)=S)C(C)(C)CCC2 (configuration not stated), the inhibition is reported as 90.2% (active). For CC1Cc2ccccc2N1CC(=O)Nc1ccc2c(c1)OC(F)(F)O2 (configuration not stated), the inhibition was 17.9% (inactive). With Cc1ccc(SCC(=O)c2sc(-c3ccccc3)nc2C)cc1 the inhibition was -6.19% (inactive). With Cc1nn(C)c(Oc2ccc(Cl)cc2)c1C=O the inhibition was 2.69% (inactive). With O=C(Nc1ccccc1)c1ccc2nsnc2c1 the inhibition was 12.1% (inactive). For CCOC(=O)N1CCN(C(=O)c2cc3c(ccc4ccccc43)oc2=O)CC1, the inhibition was 3.76% (inactive). For Cc1c(C(=O)OC(C)C)sc(NC(=O)c2cccnc2)c1C#N, the inhibition was 11.5% (inactive). With Cn1c(SCc2nc3ccccc3s2)nnc1-c1ccc2c(c1)OCO2 the inhibition was 33.8% (active). For Cn1nc(-c2ccc(Cl)cc2)c2cc(C(=O)NCc3ccco3)sc21, the inhibition was 34.4% (active). For O=S(=O)(c1ccc(OCC(O)CN2CCN(c3ccccc3Cl)CC2)cc1)N1CCOCC1 (configuration not stated), the inhibition was -0.44% (inactive). For Cc1ccc(N(NC(=O)C(C)(C)O)C(=O)c2ccccc2)cc1C, the inhibition was 0.77% (inactive). In the case of COc1cccc(NC(=O)C2c3cc(OC)c(OC)cc3C(=O)N(C)C2c2cccnc2)c1 (configuration not stated), the inhibition is reported as -0.14% (inactive). In the case of Cc1cc(C)c2c(-n3cccc3)c(C(=O)NNS(=O)(=O)c3ccc(F)cc3)sc2n1, the inhibition is reported as 4.13% (inactive). With Cc1cc(C)nc(SC(C)C(=O)N/N=C/c2cccs2)n1 (configuration not stated) the inhibition was 6.8% (inactive). In the case of S=c1nccc(-c2cc(Cl)sc2Cl)[nH]1, the inhibition is reported as -1.82% (inactive). In the case of Cc1ccc2c(c1)N(CC(=O)N1CCCc3ccccc31)C(=O)C(C)O2 (configuration not stated), the inhibition is reported as 5.45% (inactive). In the case of O=C(COc1ccc(Cl)cc1)N1CCN(c2cccc(C(F)(F)F)c2)CC1, the inhibition is reported as 27.6% (inactive). For Cc1nc(SCC(=O)Nc2cc(C)on2)c2c(C)c(C)sc2n1, the inhibition was -1.7% (inactive). In the case of CCOc1cc2[nH]c(=O)n(CCC(=O)NCc3ccc(OC)cc3)c(=O)c2cc1OCC, the inhibition is reported as -0.15% (inactive). For CCc1ccc(NC(=O)CSc2nc3ccccc3c(=O)n2CCN2CCOCC2)cc1, the inhibition was 7.51% (inactive). For Cc1ccc2cccc(S(=O)(=O)N3CCN(c4ccccc4F)CC3)c2n1, the inhibition was 37.7% (active). For COC(=O)CNC(=O)c1ccccc1F, the inhibition was 4.83% (inactive). For O=C(Nc1sc2c(c1-c1nc3ccccc3[nH]1)CCCC2)C1CC1, the inhibition was 3.43% (inactive). For COC(=O)NC1(C(F)(F)F)NC(=O)N(C2CCCCC2)C1=O (configuration not stated), the inhibition was -7.51% (inactive). For CCOC(=O)c1ccc(N2C(=O)CC(N3CC(C)OC(C)C3)C2=O)cc1 (configuration not stated), the inhibition was 7.03% (inactive). In the case of CCc1nc(Nc2ccc3nccnc3c2)c2oc3ccccc3c2n1, the inhibition is reported as 4.28% (inactive). With O=C(/C=C/c1ccco1)Nc1cccc(-c2nc3ccccc3[nH]2)c1 the inhibition was 14.9% (inactive). With O=C(COC(=O)C12CC3CC(CC(C3)C1)C2)NCc1ccco1 the inhibition was 17.3% (inactive). With Cc1ccc(-c2nc3ccccc3[nH]2)cc1NC(=O)c1sc2ccccc2c1Cl the inhibition was 12.1% (inactive). With CCOC(=O)N1CCN(C(c2cccnc2)c2ccc3cccnc3c2O)CC1 (configuration not stated) the inhibition was 1.65% (inactive). For CCOc1ccc(Cn2c(SCCCCC#N)nc3c2c(=O)n(C)c(=O)n3C)cc1OCC, the inhibition was 8.56% (inactive). For O=C1c2ccccc2C(=O)c2c1cccc2N1CCN(Cc2ccccc2)CC1, the inhibition was 17.7% (inactive). For CN1C2CCC1/C(=C\c1ccccc1Cl)C(=O)/C2=C\c1ccccc1Cl, the inhibition was 25.3% (inactive). With O=C(CCc1ccccc1)NCc1cccnc1 the inhibition was 6.95% (inactive). For COc1ccc(-c2ccc(Nc3ccc(S(=O)(=O)N4CCCC4)cc3)nn2)cc1OC, the inhibition was -1.56% (inactive). With N#Cc1ccc(Oc2cc(C(F)(F)F)nc(-c3ccccn3)n2)cc1 the inhibition was 1.51% (inactive). For CC(C)(C)c1nc(NCC2CCCO2)c2nnn(Cc3ccccc3)c2n1 (configuration not stated), the inhibition was 12.5% (inactive). For Clc1ccc(-c2nnc(-c3ccccc3)nc2N2CCSCC2)cc1, the inhibition was 51% (active). In the case of NS(=O)(=O)c1cccnc1Nc1cccc(Cl)c1, the inhibition is reported as 7.66% (inactive). For Cc1cc(C(=O)Nc2c(C)n(C)n(-c3ccccc3)c2=O)cs1, the inhibition was 2.08% (inactive). For CCN(CC)C(=O)CSc1nnc(CNc2ccc(F)cc2)n1Cc1ccco1, the inhibition was 7.51% (inactive). With CSc1ccc(S(=O)(=O)NC2CCCCC2)cc1 the inhibition was 10.7% (inactive). With CCCCn1c(=S)[nH]c2cc(S(=O)(=O)N3CCCCC3)ccc21 the inhibition was 6.51% (inactive). With CCOC(=O)c1cnc(SC)nc1Sc1ccc(Cl)cc1Cl the inhibition was 3.77% (inactive). For Cc1csc(=NC(=O)c2ccccc2)n1CCO, the inhibition was 7.5% (inactive). For Cc1cc(/C=C2/SC(=O)N(CC(=O)OC(C)C)C2=O)c(C)n1C, the inhibition was -3.79% (inactive). With CCOC(=O)C1=C(C)NC(C)=C(C(=O)OCC)C1c1ccccn1 the inhibition was -6.97% (inactive). For O=C(Nc1ccccc1N1CCCCC1)c1cccc(F)c1, the inhibition was 31.6% (active). For COC(=O)Cc1nc2ccccc2[nH]1, the inhibition was 0.73% (inactive). In the case of CCOC(=O)Cc1csc(NC(=O)C(C)(C)C)n1, the inhibition is reported as 50.5% (active). For O=C(O)C1C2C=CC(C2)C1C(=O)N1CCN(CCO)CC1 (configuration not stated), the inhibition was 7.62% (inactive). With CCOC(=O)Nc1ccc(S(=O)(=O)N(C)C(C)C)cc1 the inhibition was 4.8% (inactive).
